PubChem BioAssay (NCI)
Compounds without any hit were thinned out: in the full panel of roughly 83,000, 20% have a hit.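 Treatment: one concentration, 48 hours, 96-well format. Scoring: percent growth, with anything below 10 considered active.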 A number with no mark means an inactive call. Active and inactive are the calls of the source.

What follows are compounds tested on NCI/ADR-RES ovarian (assay: NCI-60 one-dose screen, 48 h (100 = growth as untreated, 0 = no growth, -100 = all killed)). Details: 10 µM unless noted.
Protocol: Growth inhibition of the NCI/ADR-RES human […] tumor cell line is measured as a screen for anti-cancer activity. Cells are grown in 96 well plates and exposed to the test compound for 48 hours. Compounds are tested at a single concentration, which is 10^-5 M for most compounds. The reported endpoint is percent growth (GI% or GIPRCNT), where numbers from 0 - 100% represent growth inhibition, and numbers from -100% - 0 represent cell death. For example, a value of 40 represents 60% growth inhibition. A value of 0 means no net growth occurred over the course of the experiment. A value of -40 indicates 40% of cells at the beginning of the experiment died by the end of the experiment. A value of -100 means all cells are dead at the end of the experiment.
NCI-60 Human Tumor Cell Lines Screen was performed using the standard one-dose NCI protocol, which is described in more detail at https://dtp.cancer.gov/discovery_development/nci-60/default.htm.
Compounds with GIPRCNT values below 10 were considered active. Activity score was based on GIPRCNT using the following formula: […]
Score is 0 for GIPRCNT values of 100 or above, 50 for GIPRCNT values of 0, and 100 for GIPRCNT values of -100.

| Compound | growth |
| --- | --- |
| CCOC(=O)c1c(NC(=O)c2ccc(C(C)C)cc2)sc2c(CN(C)C)c(O)ccc12 | 72.6% |
| COc1cccc(/C=C/C(=O)c2cc3c(N)c(C(=O)Nc4ccccc4)sc3nc2C)c1 | -10.5% (active) |
| Cc1noc(C)c1C(=O)OCc1coc2ccccc2c1=O | 90.7% |
| O=C(CI)NC1Oc2ccccc2-c2oc(=O)c(-c3ccccc3)cc21 (stereo not given) | 36.7% |
| COc1cc(CNC(=O)/C=C/C=C/c2ccc3c(c2)OCO3)ccc1OCc1cn(-c2ccc(C)c(C)c2)nn1 | 80.5% |
| C=C1C(=O)O[C@H]2[C@H]1CC/C(COC(=O)N[C@H]1C[C@H](O[C@H]3C[C@](O)(C(=O)CO)Cc4c(O)c5c(c(O)c43)C(=O)c3c(OC)cccc3C5=O)O[C@@H](C)[C@H]1O)=C\CC[C@@]1(C)O[C@@H]21 | 100% |
| Cc1ccc(S(=O)(=O)N2CCCC2CO)cc1 (stereo not given) | 56.7% |
| O=Nc1c(-c2c(O)[nH]c3ncccc23)[nH]c2ccccc12 | 71.8% |
| CCCCC(=O)c1ccco1 | 93.3% |
| C=C(C)[C@@H]1CC[C@]2(C(=O)N3CCN(C)CC3)CC[C@]3(C)[C@H](CC[C@@H]4[C@@]5(C)CC(=C/c6ccncc6)/C(=N/O)C(C)(C)[C@@H]5CC[C@]43C)[C@@H]12 | 78.8% |
| COC(=O)[C@]1(C)CCC[C@]2(C)[C@H]3C[C@H]4C(C(C)C)=C[C@]3(CC[C@H]21)[C@H]1[C@@H]4[C@@H](OCCC#N)CC[C@@H]1OCCC#N | 41.8% |
| O=C(CSc1nc2sc3c(c2c(=O)n1-c1ccccc1)CCCCC3)N/N=C/c1ccc(F)cc1 | 22.9% |
| COc1ccc2cc(C(=O)c3coc4ccc(O)cc34)ccc2c1 | 99.8% |
| O=C1/C(=C/c2cccs2)SC(=S)N1CCCN1CCOCC1 | 92.7% |
| CCOC(=O)Cn1c(O)c(N=Nc2ccc(S(N)(=O)=O)cc2)c2cc(Br)ccc21 | 89.7% |
| COc1ccc2c3c([nH]c2c1)C(=O)c1nc(C)ccc1C3=O | 44.3% |
| Oc1c(Cl)cc(Cl)c2ccc(Cn3cc(-c4cc(F)cc(F)c4)nn3)nc12 | 108% |
| Cc1ccc(Sc2oc(-c3ccc(C)cc3)nc2[P+](c2ccccc2)(c2ccccc2)c2ccccc2)cc1 | 1.73% (active) |
| OB(O)c1cccc(-c2nc3ccc4[nH]ncc4c3c3c2CCCC3)c1 | 87.6% |
| O=C1Nc2ccccc2/C1=C\c1nc(-c2ccccc2)n2ccccc12 | 93.9% |

| Compound | growth |
| --- | --- |
| CN(CCn1sc(=O)n(Cc2ccccc2)c1=O)Cc1ccc2c(Cl)cc(Cl)c(O)c2n1 | 6.83% (active) |
| O=C1c2cccc3cccc(c23)C(=O)N1N1C(=O)c2cccc3c(N4CCOCC4)ccc(c23)C1=O | 92% |
| CCOC(=O)C(=Cc1cccc(Br)c1)C(=O)OCC | 11.7% |
| O=C(OCc1ccc2c(Cl)cc(Cl)c(O)c2n1)n1cncn1 | 5.53% (active) |
| COc1ccc(/C=C2\COc3ccc(O)cc3C2=O)c(OC)c1OC | 55.1% |
| O=C(O)CNC1=C(Cl)C(=O)c2ccccc2C1=O | 98.3% |
| O=C1/C(=C/c2ccc(-c3ccc(Br)cc3)o2)SC(=S)N1CCc1ccc(O)cc1 | 81.7% |
| COC(=O)c1cc(-c2ccccc2)[nH]c1N/N=C/c1c(Cl)cccc1Cl | -16.2% (active) |
| COc1cccc(CNc2ncnc3c2ncn3C2OC(CO)C(O)C2O)c1O (stereo not given) | 2.34% (active) |
| CC1=Nc2cnc(Nc3ccc(OCCN4CCCC4)cc3)nc2Nc2ccccc21 | 82.7% |
| O=C(CN1C(=O)CCC1=O)Nc1ncc(Cc2ccc(F)cc2)s1 | 100% |
| c1ccc(CNc2c3ccccc3nc3ccccc23)cc1 | 37.6% |
| CCOC(=O)c1nc(Nc2ccc(NC(=O)Nc3ccc(F)cc3)cc2)c2ccccc2n1 | 92.7% |
| COc1cc(C(=O)n2nc(N3CCN(C)CC3)c3cc(N)ccc32)cc(OC)c1OC | 67.9% |
| CCc1nc2c(=O)[nH]cnc2o1 | 101% |
| CCCCN[C@H]1CC[C@@]2(C)[C@@H](CC[C@@]3(C)[C@H]2[C@H](O)C[C@H]2/C(=C(\CCC=C(C)C)C(=O)OC)[C@@H](OC(C)=O)C[C@@]23C)[C@@H]1C | 100% |
| CCn1c(SCC(=O)c2ccc(Br)cc2)nnc1-c1ccncc1 | 107% |
| COc1ccc(OC)c(C(=O)/C=C/c2cc3c(c(OC)c2OC)OCO3)c1 | 63.1% |
| CN1CCN(C(=O)OCc2ccc3c(Cl)cc(Cl)c(O)c3n2)CC1 | 15% |
| C1=CN2CC(c3ccccc3)=NNC2c2ccccc21 (stereo not given) | 80.6% |
